Experiment [1] deals with Mast/stem cell growth factor receptor Kit (Homo sapiens) (UniProt P10721). The conditions noted are these: at 1 µM.
Experiment [2] has as its system Mast/stem cell growth factor receptor Kit (Homo sapiens), P10721 [D816V]. The conditions noted are these: at 0.1 µM.
For experiment [3] the test system is unchanged. The conditions noted are these: at 1 µM.
In experiment [4] the test system is Mast/stem cell growth factor receptor Kit (Homo sapiens), P10721 [T670I]. Conditions: at 0.1 µM.
Mast/stem cell growth factor receptor Kit (Homo sapiens), P10721 [T670I], sequence (P10721 whole entry T670I): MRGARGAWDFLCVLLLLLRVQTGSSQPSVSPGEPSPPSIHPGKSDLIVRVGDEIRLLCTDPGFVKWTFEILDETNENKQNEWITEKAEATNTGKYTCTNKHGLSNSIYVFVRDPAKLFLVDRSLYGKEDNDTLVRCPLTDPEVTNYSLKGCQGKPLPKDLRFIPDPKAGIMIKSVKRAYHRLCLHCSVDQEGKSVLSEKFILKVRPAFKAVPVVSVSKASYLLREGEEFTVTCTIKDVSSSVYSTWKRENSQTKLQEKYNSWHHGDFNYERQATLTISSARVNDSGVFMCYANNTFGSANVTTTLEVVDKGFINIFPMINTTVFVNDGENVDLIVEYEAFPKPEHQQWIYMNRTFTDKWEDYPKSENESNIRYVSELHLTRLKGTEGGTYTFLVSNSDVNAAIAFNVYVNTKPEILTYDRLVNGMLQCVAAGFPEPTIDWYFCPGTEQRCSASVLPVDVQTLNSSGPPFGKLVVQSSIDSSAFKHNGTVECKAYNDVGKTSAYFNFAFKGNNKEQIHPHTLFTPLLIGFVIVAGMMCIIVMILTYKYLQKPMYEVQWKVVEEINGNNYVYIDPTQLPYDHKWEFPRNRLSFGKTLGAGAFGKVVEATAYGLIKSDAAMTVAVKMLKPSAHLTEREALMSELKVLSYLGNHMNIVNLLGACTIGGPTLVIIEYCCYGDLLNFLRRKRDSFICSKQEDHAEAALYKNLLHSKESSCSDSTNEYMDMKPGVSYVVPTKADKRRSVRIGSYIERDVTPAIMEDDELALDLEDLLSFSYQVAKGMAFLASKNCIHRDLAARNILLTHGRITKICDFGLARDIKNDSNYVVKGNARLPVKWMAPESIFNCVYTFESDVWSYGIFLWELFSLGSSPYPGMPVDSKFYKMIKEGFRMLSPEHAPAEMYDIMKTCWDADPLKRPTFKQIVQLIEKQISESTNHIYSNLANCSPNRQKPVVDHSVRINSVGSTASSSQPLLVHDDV
Experiment [5] has the same test system. The conditions noted are these: at 1 µM.
Experiment [6] has as its system Mast/stem cell growth factor receptor Kit (Homo sapiens), P10721 [V560G]. Conditions: at 0.1 µM.
The test system is the same in experiment [7]. The conditions noted are these: at 1 µM.
In experiment [8] the target is Tyrosine-protein kinase Lck (Homo sapiens) (UniProt P06239). The conditions noted are these: at 0.1 µM.
Tyrosine-protein kinase Lck (Homo sapiens), sequence (P06239 2-509 limits assumed): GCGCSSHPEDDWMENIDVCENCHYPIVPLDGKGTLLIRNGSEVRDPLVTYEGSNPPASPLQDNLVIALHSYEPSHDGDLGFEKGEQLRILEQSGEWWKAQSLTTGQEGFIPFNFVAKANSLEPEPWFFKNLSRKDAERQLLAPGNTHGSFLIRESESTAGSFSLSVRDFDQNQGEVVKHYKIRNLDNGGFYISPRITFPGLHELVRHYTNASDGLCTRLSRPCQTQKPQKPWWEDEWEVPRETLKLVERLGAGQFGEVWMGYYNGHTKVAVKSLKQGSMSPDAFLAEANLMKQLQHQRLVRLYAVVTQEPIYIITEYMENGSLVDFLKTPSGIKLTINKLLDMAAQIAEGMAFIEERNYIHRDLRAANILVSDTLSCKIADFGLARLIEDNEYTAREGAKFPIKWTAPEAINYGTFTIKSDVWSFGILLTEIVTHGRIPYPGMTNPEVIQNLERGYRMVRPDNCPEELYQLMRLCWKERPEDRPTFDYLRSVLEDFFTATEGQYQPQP
Experiment [9] has the same target. The conditions noted are these: at 1 µM.
Experiment [10] has as its target Leukocyte tyrosine kinase receptor (Homo sapiens) (UniProt P29376). Conditions: at 0.1 µM.
Experiment [11] shares this target. The conditions noted are these: at 1 µM.
Experiment [12] addresses Tyrosine-protein kinase Lyn (Homo sapiens) (UniProt P07948). The conditions noted are these: at 0.1 µM.
Experiment [13] shares this target. Conditions: at 1 µM.
Experiment [14] has the same target. Conditions: at 0.1 µM. The source holds these as a separate data set.
The target is the same in experiment [15]. The conditions noted are these: at 1 µM. The source holds these as a separate data set.
Experiment [16] addresses T1, Tyrosine-protein kinase Mer (Homo sapiens) (UniProt Q12866).
T1 sequence (whole entry): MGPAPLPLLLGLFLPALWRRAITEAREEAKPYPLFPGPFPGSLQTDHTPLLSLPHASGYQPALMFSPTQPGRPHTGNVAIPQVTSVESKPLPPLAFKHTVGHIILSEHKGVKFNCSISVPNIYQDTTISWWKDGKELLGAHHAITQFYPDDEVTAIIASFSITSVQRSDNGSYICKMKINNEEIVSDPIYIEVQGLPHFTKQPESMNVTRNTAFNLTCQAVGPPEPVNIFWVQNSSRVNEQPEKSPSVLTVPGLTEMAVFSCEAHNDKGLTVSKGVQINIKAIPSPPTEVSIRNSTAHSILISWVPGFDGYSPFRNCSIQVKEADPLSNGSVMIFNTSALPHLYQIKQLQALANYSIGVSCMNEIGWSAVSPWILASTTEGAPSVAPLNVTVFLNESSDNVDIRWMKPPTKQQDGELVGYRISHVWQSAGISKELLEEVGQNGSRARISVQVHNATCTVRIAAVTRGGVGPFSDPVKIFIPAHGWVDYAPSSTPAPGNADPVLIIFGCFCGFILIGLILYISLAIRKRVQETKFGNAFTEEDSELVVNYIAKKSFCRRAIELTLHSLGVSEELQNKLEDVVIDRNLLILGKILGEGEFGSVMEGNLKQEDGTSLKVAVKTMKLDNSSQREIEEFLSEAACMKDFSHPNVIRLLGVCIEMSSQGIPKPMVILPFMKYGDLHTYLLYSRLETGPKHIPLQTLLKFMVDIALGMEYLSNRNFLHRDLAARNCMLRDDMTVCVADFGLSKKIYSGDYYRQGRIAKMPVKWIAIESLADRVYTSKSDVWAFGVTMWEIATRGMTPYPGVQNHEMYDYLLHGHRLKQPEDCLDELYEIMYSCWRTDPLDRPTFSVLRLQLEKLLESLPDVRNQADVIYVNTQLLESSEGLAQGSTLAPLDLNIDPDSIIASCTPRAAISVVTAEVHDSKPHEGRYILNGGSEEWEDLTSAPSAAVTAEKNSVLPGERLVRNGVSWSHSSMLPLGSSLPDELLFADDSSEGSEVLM
The conditions noted are these: at 0.1 µM.

Experiment [17] concerns the target T1, Tyrosine-protein kinase Mer (Homo sapiens). The conditions noted are these: at 1 µM.
Experiment [18] deals with Hepatocyte growth factor receptor (Homo sapiens) (UniProt P08581). Conditions: at 0.1 µM.
Hepatocyte growth factor receptor (Homo sapiens), sequence (P08581 whole entry): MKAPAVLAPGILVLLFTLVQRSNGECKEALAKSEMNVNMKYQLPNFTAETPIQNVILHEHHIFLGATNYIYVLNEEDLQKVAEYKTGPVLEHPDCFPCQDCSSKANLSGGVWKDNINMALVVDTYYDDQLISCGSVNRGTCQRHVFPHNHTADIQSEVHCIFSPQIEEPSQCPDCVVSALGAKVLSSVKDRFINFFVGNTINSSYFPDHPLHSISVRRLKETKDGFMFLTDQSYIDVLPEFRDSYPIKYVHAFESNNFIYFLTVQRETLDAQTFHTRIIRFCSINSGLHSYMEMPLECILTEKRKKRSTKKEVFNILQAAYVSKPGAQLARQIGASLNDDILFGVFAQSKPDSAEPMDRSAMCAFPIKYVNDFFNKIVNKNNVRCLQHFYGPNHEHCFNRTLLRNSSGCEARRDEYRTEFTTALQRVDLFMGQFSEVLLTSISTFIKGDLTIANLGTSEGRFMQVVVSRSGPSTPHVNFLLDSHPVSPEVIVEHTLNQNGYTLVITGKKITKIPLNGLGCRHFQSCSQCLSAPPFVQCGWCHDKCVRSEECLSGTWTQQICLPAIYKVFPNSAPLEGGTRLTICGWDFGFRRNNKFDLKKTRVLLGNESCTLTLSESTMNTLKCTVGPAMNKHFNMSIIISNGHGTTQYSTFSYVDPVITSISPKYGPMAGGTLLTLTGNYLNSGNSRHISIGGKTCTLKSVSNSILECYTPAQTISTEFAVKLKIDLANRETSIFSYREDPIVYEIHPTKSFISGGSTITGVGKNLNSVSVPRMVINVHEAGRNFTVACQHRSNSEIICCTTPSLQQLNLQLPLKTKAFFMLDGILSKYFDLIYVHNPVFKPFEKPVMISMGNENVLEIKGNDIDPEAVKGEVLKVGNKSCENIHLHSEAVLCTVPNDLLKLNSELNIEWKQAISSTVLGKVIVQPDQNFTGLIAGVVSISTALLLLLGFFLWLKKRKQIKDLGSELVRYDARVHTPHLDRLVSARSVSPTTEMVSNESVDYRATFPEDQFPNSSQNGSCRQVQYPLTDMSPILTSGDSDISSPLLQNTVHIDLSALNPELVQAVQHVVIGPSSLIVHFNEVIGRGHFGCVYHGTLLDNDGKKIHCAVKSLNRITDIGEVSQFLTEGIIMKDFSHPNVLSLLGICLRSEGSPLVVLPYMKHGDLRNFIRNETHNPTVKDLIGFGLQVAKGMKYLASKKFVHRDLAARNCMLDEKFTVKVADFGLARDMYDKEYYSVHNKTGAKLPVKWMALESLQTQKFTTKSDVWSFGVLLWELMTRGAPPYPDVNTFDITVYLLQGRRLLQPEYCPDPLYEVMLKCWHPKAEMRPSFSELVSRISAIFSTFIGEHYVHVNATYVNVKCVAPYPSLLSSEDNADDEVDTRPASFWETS
The target is the same in experiment [19]. The conditions noted are these: at 1 µM.
The target of experiment [20] is T2, Muscle, skeletal receptor tyrosine-protein kinase (Homo sapiens) (UniProt O15146).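 Note: values are mean inhibition of MuSK from the GSK PKIS kinase screening panel.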
T2 sequence (whole entry): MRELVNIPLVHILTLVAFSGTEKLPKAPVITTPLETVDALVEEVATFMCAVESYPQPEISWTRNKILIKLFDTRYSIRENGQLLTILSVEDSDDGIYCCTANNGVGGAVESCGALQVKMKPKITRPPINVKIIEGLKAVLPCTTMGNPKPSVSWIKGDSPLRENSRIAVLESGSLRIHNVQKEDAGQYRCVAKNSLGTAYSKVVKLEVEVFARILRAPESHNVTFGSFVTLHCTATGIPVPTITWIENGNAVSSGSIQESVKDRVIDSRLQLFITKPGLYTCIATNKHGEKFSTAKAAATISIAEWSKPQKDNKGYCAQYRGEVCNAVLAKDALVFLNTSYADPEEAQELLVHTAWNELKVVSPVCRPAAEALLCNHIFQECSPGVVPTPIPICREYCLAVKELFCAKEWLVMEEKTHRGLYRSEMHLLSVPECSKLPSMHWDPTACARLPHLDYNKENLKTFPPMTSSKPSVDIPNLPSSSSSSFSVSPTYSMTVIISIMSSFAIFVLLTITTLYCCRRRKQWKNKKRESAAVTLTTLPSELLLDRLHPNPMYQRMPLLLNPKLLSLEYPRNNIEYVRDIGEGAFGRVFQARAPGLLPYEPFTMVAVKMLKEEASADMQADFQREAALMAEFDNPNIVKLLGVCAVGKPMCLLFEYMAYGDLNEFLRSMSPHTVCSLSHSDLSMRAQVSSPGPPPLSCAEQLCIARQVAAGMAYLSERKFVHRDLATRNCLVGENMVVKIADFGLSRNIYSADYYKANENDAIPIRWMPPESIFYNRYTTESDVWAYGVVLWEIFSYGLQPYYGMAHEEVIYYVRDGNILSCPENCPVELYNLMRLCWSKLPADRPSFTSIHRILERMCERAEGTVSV
Conditions: at 0.1 µM.

Leukocyte tyrosine kinase receptor (Homo sapiens), sequence (P29376 whole entry): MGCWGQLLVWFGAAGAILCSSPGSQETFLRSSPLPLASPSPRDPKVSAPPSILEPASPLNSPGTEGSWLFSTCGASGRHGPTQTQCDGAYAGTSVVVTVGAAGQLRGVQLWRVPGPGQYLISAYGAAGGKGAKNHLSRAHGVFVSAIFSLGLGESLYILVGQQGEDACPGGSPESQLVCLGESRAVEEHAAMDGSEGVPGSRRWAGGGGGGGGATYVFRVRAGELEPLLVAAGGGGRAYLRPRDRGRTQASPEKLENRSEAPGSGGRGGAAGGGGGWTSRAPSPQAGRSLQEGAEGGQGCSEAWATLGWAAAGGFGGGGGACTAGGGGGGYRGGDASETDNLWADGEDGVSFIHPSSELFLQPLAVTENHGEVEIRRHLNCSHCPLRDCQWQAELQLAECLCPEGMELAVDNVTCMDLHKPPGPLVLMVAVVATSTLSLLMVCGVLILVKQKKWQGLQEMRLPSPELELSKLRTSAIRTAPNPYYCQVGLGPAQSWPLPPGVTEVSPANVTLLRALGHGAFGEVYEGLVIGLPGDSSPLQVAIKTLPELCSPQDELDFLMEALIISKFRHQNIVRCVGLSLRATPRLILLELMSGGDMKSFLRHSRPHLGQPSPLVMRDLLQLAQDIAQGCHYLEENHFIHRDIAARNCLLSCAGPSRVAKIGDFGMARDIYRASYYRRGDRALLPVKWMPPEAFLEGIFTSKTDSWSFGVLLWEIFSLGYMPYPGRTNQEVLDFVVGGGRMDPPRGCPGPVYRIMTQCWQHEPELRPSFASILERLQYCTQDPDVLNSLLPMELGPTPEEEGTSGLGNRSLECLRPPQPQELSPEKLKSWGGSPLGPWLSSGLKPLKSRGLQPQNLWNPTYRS
Mast/stem cell growth factor receptor Kit (Homo sapiens), P10721 [D816V], sequence (P10721 whole entry D816V): as the sequence (P10721 whole entry T670I) above, with I670T, D816V counted along it
Mast/stem cell growth factor receptor Kit (Homo sapiens), sequence (P10721 whole entry): as the sequence (P10721 whole entry T670I) above, with I670T counted along it
Tyrosine-protein kinase Lyn (Homo sapiens), sequence (P07948 2-512 limits assumed): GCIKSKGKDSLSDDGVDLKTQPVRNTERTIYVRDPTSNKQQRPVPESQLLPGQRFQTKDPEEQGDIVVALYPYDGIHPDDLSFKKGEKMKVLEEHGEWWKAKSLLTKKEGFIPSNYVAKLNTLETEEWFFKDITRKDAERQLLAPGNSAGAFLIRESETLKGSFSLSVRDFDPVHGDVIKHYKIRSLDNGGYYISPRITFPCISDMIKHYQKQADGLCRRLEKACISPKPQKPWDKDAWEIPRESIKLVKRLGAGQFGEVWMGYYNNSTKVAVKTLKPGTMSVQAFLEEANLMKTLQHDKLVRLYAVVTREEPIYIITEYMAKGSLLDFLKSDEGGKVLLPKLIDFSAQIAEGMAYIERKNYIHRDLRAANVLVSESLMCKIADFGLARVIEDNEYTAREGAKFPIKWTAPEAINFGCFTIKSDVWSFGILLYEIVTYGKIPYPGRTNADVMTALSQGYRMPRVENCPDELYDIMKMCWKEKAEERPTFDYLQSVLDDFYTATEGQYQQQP
Mast/stem cell growth factor receptor Kit (Homo sapiens), P10721 [V560G], sequence (P10721 whole entry V560G): as the sequence (P10721 whole entry T670I) above, with V560G, I670T counted along it

What is called inhibition is the drop in the measured response relative to a control, in per cent. `FC(F)(F)c1cccc(-c2nn3ncccc3c2-c2ccnc(Nc3ccc4c(c3)OCCO4)n2)c1`: the inhibition in experiment [1] was 24.6%; in experiment [2], 1.11%; in experiment [3] it was 1.8%; in [4], 0.93%; in [5], 3.06%; in experiment [6], -1%. Further, the inhibition in [7] is 5.35%; in experiment [8], 9.37%; in experiment [9], 45.8%; in experiment [10] it was 2.06%; in [11] it was 1.73%; in experiment [12] it was 7.06%. For the same molecule, the inhibition in experiment [13] came out at 39.5%; in experiment [14] it was 5.18%; in experiment [15], 33.9%; in experiment [16], 4.3%; in [17] it was 40%; in experiment [18], 7.83%. The inhibition in experiment [19] worked out at 5.36%; in experiment [20], 1.28%.
Regarding `CNC(=O)c1cncc(/C=C/c2ccccc2Cl)c1`, the inhibition in experiment [1] is 10.7%; in experiment [2], -0.76%; in [3], 3.85%; in [4], -1.89%; in experiment [5], 3.4%; in experiment [6], 2.25%. In addition, the inhibition in experiment [7] was 8.8%; in experiment [8] it was 4.51%; in [9], 5.49%; in experiment [10], -0.19%; in experiment [11], 1%; in experiment [12], 1.6%. For the same molecule, the inhibition in [13] came out at 11.3%; in [14], 1.83%; in experiment [15], 8.12%; in experiment [16], 3.56%; in experiment [17], 2.42%; in [18], 3.72%. Further, the inhibition in experiment [19] came out at 4.48%; in [20], 0.71%.
Consider `Nc1nc(-c2cccc(Cl)c2)c(-c2ccc3ncccc3n2)s1`, for which the inhibition in experiment [1] was 7.87%; in experiment [2], 1.78%; in experiment [3] it was 8.71%; in experiment [4] it was 4.73%; in [5], 6.56%; in experiment [6], -0.42%. The inhibition was -0.36% in [7]; 2.31% in experiment [8]; 8.23% in experiment [9]; 6.27% in [10]; 6.22% in experiment [11]; 7.27% in [12]. The inhibition in [13] amounted to 16.1%; in experiment [14], 5.14%; in experiment [15], 13.2%; in experiment [16] it was 2.09%; in [17], 7.21%; in experiment [18], 6.65%. Moreover, the inhibition amounted to 7.33% in experiment [19] and 2.01% in experiment [20].
Turning to `Cc1cccc(Nc2ncc(-c3ccccc3)o2)c1`, the inhibition was 89% in [1]; 1.52% in [2]; -0.48% in experiment [3]; 4.58% in experiment [4]; 48% in [5]; 6.79% in experiment [6]. Moreover, the inhibition in experiment [7] amounted to 53%; in experiment [8] it was 3.23%; in experiment [9], 5.7%; in experiment [10] it was 3.02%; in [11], 2.88%; in [12], 3.9%. The inhibition in experiment [13] worked out at 8.28%; in experiment [14] it was 2.22%; in [15], 7.24%; in experiment [16] it was 3.9%; in experiment [17] it was 2.26%; in [18], 3.88%. In addition, the inhibition in [19] is 2.78%; in experiment [20] it was 0.01%.
For `Cc1ccc2c(-c3ccnc(Nc4ccccc4)n3)c(-c3ccc(F)cc3)nn2n1`, the inhibition is 75.7% in [1]; 1.56% in experiment [2]; -0.04% in experiment [3]; 0.33% in experiment [4]; 3.98% in experiment [5]; 1.13% in experiment [6]. Further, the inhibition in experiment [7] came out at 27.9%; in experiment [8] it was 15.8%; in experiment [9], 56.9%; in experiment [10], 2.45%; in [11] it was 2.78%; in experiment [12] it was 10.8%. The inhibition in experiment [13] amounted to 50.1%; in experiment [14], 8.55%; in experiment [15], 44.4%; in [16], 3.07%; in [17], 23.9%; in experiment [18], 1.64%. Besides, the inhibition in [19] amounted to 8.18%; in experiment [20] it was 3.5%.
On to `CC1=C(C(=O)Nc2cc(Cl)c3[nH]ncc3c2)C(c2ccc(C(F)(F)F)cc2)CC(=O)N1` (stereo not given), for which the inhibition in experiment [1] is 0.36%; in experiment [2], 4.84%; in experiment [3] it was 6.4%; in experiment [4], 2.93%; in experiment [5] it was 4.07%; in experiment [6], -1.27%. Further, the inhibition was -0.62% in [7]; 4.9% in experiment [8]; 27.1% in experiment [9]; 2.35% in [10]; 3.88% in experiment [11]; 5.29% in [12]. Also, the inhibition came out at 10.9% in experiment [13]; 3.46% in experiment [14]; 9.12% in experiment [15]; 1.72% in experiment [16]; 0.92% in experiment [17]; 0.14% in experiment [18]. The results for the inhibition in experiment [19] and in experiment [20] were 4.94% and 50.2%, respectively.

Source of the values: ChEMBL document CHEMBL1961873, “Compounds: GSK PKIS; Assays: Nanosyn kinase panel” (2012).
